“And” between values parts separate entries of the source, which are not always exact repeats. Identical values can stand only once. Unmarked numbers belong to inactive results. Inconclusive results are not listed. The source made the active and inactive calls. Unless noted, calls come from the whole dose curve; as a rule, active = well fitted curve in the direction sought with a large enough effect; inconclusive = small, poorly fitted or top-dose-only effect, or another doubt; inactive = no such curve, though single readings can be large; an effect the other way counts as inactive or inconclusive.

Experiment [1] has as its target Luciferin 4-monooxygenase (Photinus pyralis) (UniProt P08659). Description: Biochemical firefly luciferase enzyme assay for NPC (AID 624030).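 Note: purified P. pyralis luciferase at 10 nM with luciferin and ATP substrate; 0% = DMSO and -100% = full luciferase inhibition by PTC124 control; nearly all actives have a fitted effect of over 70% in size.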 To be noted: purified P. pyralis luciferase, luminescence, 5 min; series mostly up to 58.6 µM. In outline:
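Counter-screen for direct inhibition of the luciferase enzyme by approved-drug library compounds, run at 10 nM enzyme in 50 mM Tris acetate (final). Luminescence was read within 5 min of enzyme-buffer addition and normalized to PTC124 versus DMSO (0%).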

Experiment [2] has as its target Glutathione peroxidase 1 (Homo sapiens) (UniProt P07203). Description: Primary qHTS Assay for Inhibitors of Recombinant Selenoprotein Glutathione Peroxidase 1 (GPX1) (AID 1845191). For activity, negative = inhibition: % is set by controls: 0 for no effect and ±100 for the full control effect. Note: nearly all actives have a fitted effect of over 65% in size. To be noted: recombinant GPX1, GR-coupled NADPH fluorescence, 15 min; series mostly up to 48.8 µM. The method, boiled down: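 Recombinant GPX1 (10 nM final) was preincubated with compound for 30 min at room temperature, then reacted with 1 mM GSH, 0.5 mM CHP, 0.5 mM NADPH and 100 nM glutathione reductase; NADPH fluorescence (340/450 nm) was read at 0 and 15 min.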
Background: Quantitative high-throughput screening tests each substance at several concentrations.

The nature of experiment [3]: qHTS profiling for inhibitors of Plasmodium falciparum proliferation (AID 504749).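 Note: 0% = DMSO vehicle and full inhibition = artemisinin control; nearly all actives have a fitted effect of over 60% in size.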 Particulars: P. falciparum in erythrocytes, SYBR Green DNA, 72 h, at 12.8 µM (top of the series). In outline:
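P. falciparum-infected erythrocytes (0.3% parasitemia, 2.5% hematocrit final) were exposed to compounds for 72 h at 37 C in 5% CO2, then lysed with SYBR Green buffer overnight at room temperature; parasite DNA fluorescence was normalized to artemisinin and DMSO controls.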

Experiment [4] in a line: Viability counterscreen for antagonist of constitutive androstane receptor (CAR) against the NCATS DSHEA and TCM libraries (AID 1794837).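 Note: compound exposure lasted 24 h before viability reading; 0% is about no effect.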 To be noted: CAR reporter cell line viability counterscreen, qHTS; series mostly up to 40 µM. In outline: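 Viability was measured by CellTiter-Fluor fluorescence (405/540 nm, 1 hr) in HepG2-CYP2B6-hCAR cells. Cells were co-treated 24 hr with 48 uM CITCO (final), antagonist mode, and test substances.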
A general note: The purpose of a counterscreen is to sort out artefacts and off-target activity.

The nature of experiment [5]: Viability counterscreen for agonist of constitutive androstane receptor (CAR) against the NCATS DSHEA and TCM libraries (AID 1794838).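 Note: HepG2 cells with CYP2B6 reporter and hCAR plus 0.75 µM PK11195 antagonist; 0% is about no effect.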 Particulars: HepG2 cell viability counterscreen, CAR agonist assay, co-treated with 0.75 µM CAR antagonist; series mostly up to 40 µM. The method, boiled down:
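Cell viability, from CellTiter-Fluor fluorescence (405/540 nm), was scored after a 24 h, 37C exposure of HepG2 cells carrying CYP2B6 reporter and hCAR to test substances in presence of 0.75 uM PK11195.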

Experiment [6] is described as follows: HepG2 viability counterscreen (readout 2: ATP content) against the NCATS DSHEA and TCM libraries (AID 1794840).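 Note: HepG2 cells exposed to substances for about 24 h; 0% is about no effect.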 Particulars: ATP content luminescence; series mostly up to 27.3 µM. The method, boiled down: (§1)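 Readout 1: cellular protease activity, GF-AFC substrate (25 uM final, 30 min, fluorescence 380/510 nm). Readout 2: ATP content by CellTiter-Glo luminescence after 30 min at RT. Both follow ~24 h exposure of HepG2 cells (1,000/well) to substances.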

The nature of experiment [7]: HepG2 viability counterscreen (readout 1: protease activity) against the NCATS DSHEA and TCM libraries (AID 1794841).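 Note: cells exposed to compounds for about 24 h before the protease read; 0% is about no effect.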 To be noted: qHTS concentration series; series mostly up to 27.3 µM. In outline:
as §1

The target in experiment [8] is Cytochrome P450 2D6 (Homo sapiens) (UniProt P10635). Nature of the experiment: qHTS for inhibitors of CYP2D6 against the NCATS DSHEA and TCM libraries (AID 1919972). Note: potency is the fitted concentration of half-maximal effect. Particulars: CYP2D6 enzymatic inhibition, luminescence qHTS; series mostly up to 34.1 µM. In outline: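 Steps: enzyme plus luciferin substrate dispensed; test substances pinned; 15 min RT; 1x NADPH regenerating solution added, 30–45 min RT protected from light; detection reagent, 30 min RT; luminescence measured. Minus-enzyme wells as background.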
Chain of Cytochrome P450 2D6 (Homo sapiens) (P10635 whole entry, looked up): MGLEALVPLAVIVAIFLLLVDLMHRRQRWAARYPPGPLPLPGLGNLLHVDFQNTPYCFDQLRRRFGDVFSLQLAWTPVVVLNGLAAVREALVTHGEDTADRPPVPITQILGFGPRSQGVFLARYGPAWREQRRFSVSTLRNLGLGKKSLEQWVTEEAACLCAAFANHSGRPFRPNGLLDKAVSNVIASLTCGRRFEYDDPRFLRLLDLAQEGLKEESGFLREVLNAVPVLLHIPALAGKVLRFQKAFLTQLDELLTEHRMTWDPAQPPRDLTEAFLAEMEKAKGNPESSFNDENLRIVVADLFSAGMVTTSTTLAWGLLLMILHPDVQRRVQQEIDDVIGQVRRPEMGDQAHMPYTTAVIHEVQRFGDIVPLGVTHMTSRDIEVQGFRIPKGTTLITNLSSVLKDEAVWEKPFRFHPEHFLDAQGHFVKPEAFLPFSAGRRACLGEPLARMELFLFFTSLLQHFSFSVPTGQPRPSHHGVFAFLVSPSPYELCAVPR

The target of experiment [9] is Cytochrome P450 2C19 (Homo sapiens) (UniProt P33261). Nature of the experiment: qHTS for inhibitors of CYP2C19 against the NCATS DSHEA and TCM libraries (AID 1919974).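 Note: luminescence from luciferin released by CYP2C19 oxidation of a pro-luciferin substrate; % is set by controls: 0 for no effect and ±100 for the full control effect.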 Particulars: CYP2C19 enzyme inhibition, luminescence qHTS; series mostly up to 34.1 µM. In outline:
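Light output from converted D-luciferin reports remaining CYP activity. Compounds preincubate with enzyme and substrate for 15 min; NADPH regeneration (1x final) runs the reaction for 30-45 min.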

Experiment [10] can be described thus: KB-3-1 P-gp reporter qHTS against the NCATS DSHEA and TCM libraries (AID 1919975). Note: 0% is about no effect. Particulars: KB-3-1 parental cells, CellTiter-Glo luminescence viability, 72 h; series mostly up to 26.1 µM. The method, boiled down:
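Cell viability by CellTiter-Glo luminescence following ~72 h compound exposure (concentration-response). Uses parental, non-P-gp-overexpressing KB-3-1 line, 500 cells/well in DMEM/10% FBS, attached ~4 h before dosing.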

Experiment [11] concerns the target Cytochrome P450 1A2 (Homo sapiens) (UniProt P05177). Nature of the experiment: qHTS for inhibitors of CYPIA2 against the NCATS DSHEA and TCM libraries (AID 1919976). Note: potency is the fitted concentration of half-maximal effect. Particulars: recombinant CYP1A2 enzyme activity, luminescence; series mostly up to 37 µM. In outline: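 In this quantitative HTS, inhibition of recombinant human CYP1A2 was measured as loss of luciferin-derived luminescence. Turnover ran 30-45 min at RT after NADPH regeneration solution was added.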

Experiment [12] is described as follows: qHTS Counterscreen for compound interference against the NCATS DSHEA and TCM libraries (AID 1919978).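 Note: compounds preincubated with 1 µM D-luciferin or buffer before detection reagent; % of control where 0% means no effect.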 To be noted: firefly luciferase detection reagent interference, luminescence. The method, boiled down: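 With 1 uM D-luciferin or phosphate buffer only, compounds at final 19.5 nM–39.8 uM were incubated for 15 min at room temperature. Luciferase detection reagent was then added, and luminescence was measured after a further 30 min at room temperature.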

A short description of experiment [13]: Dual reporter qHTS for agonist of Pregnane X Receptor (hPXR) against the NCATS DSHEA and TCM libraries: Fluorescence readout (AID 1920058). Note: 0% is about no effect. To be noted: PXR dual reporter cells; series mostly up to 40 µM. The method, boiled down:
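Measures viability of the PXR reporter HepG2 line by protease-substrate fluorescence (405/540 nm), taken 1 h after CellTiter-Fluor addition. Substances are tested as concentration series over a ~24 h exposure, with rifampicin as agonist control.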

Experiment [14] concerns the target Nuclear receptor subfamily 1 group I member 2 (Homo sapiens) (UniProt O75469). Nature of the experiment: Dual reporter qHTS for agonist of Pregnane X Receptor (hPXR) against the NCATS DSHEA and TCM libraries: Luminescence readout (AID 1920059). Note: 0% is about no effect. To be noted: hPXR dual reporter cells, luciferase luminescence agonist; series mostly up to 40 µM. The method, boiled down:
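hPXR-LucHepG2 cells in phenol red-free DMEM with 5% charcoal-stripped FBS, 2000 cells/well, attached 5 h, then exposed 24 h at 37C to compounds; rifampicin as positive agonist control (2.8 nM–92 uM). Luciferase luminescence read.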

The target is the same in experiment [15]. Nature of the experiment: Dual reporter qHTS for antagonist of Pregnane X Receptor (hPXR) against the NCATS DSHEA and TCM libraries: Luminescence Readout (AID 1920060).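 Note: HepG2 cells carrying hPXR luciferase reporter stimulated with rifampicin at 2 µM; 0% is about no effect.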 Particulars: hPXR dual reporter cells, luciferase luminescence, antagonist mode; series mostly up to 40 µM. In outline: (§2)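 Antagonist mode: rifampicin 2 uM final co-added with compounds to hPXR-LucHepG2 cells for 24 h at 37C. Viability by CellTiter-Fluor, Ex/Em 405/540 nm, 1 h; reporter by ONE-Glo luminescence.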

The nature of experiment [16]: Dual reporter qHTS for antagonist of Pregnane X Receptor (hPXR) against the NCATS DSHEA and TCM libraries: Fluorescence Readout (AID 1920061). Note: 0% is about no effect. To be noted: PXR dual reporter cells, antagonist mode; series mostly up to 40 µM. The method, boiled down: as §2
A short description of experiment [17]: Cell Viability - BJ (AID 421; calls by dose curve;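 note: potency is the fitted concentration of half-maximal effect; cells exposed to compound for 40 hours at 37 °C before readout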). To be noted: BJ fibroblast viability, qHTS. The method, boiled down:
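Luminescent ATP signal (CellTiter-Glo, 20 min at room temperature) served as the read-out of viable BJ cells after 40 hours of compound treatment. Responses were scaled between DMSO and 100 uM tamoxifen, and AC50 values were obtained by Hill modeling.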

The nature of experiment [18]: qHTS Assay for Identification of Small Molecule Inducers of Hypoxia Response (AID 2120; active = well fitted curve in the direction sought with a large enough effect in the signal ratio, with a control signal flat, not every such curve was filed as active; the % refers to the signal ratio; note: 0% is about no effect). Particulars: hypoxia response reporter cells, beta-lactamase ratio readout; series mostly up to 104 µM. In outline:
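Induction of beta-lactamase reporter activity was measured in CellSensor HRE-bla ME-180 cells after 17 h compound treatment at 37 degrees C, using CCF4 substrate and the 460nm/530nm emission ratio to derive AC50 values.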

The target of experiment [19] is Cytochrome P450 2D6 (Homo sapiens) (UniProt P10635). Description: qHTS Assay for Inhibitors and Substrates of Cytochrome P450 2D6 (AID 891). Note: potency is the fitted concentration of half-maximal effect; nearly all actives have a fitted effect of over 60% in size. Particulars: recombinant CYP2D6, luciferin-ME EGE luminescence; series mostly up to 57.1 µM. In outline:
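Human CYP2D6 (5 nM) with 30 uM Luciferin-ME EGE (at Km) in 100 mM KPO4, compound preincubated 10 min, then NADPH regeneration system for 60 min at room temperature. Luciferin read by luminescence; normalized to 1.43 uM quinidine.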

Experiment [20] deals with Cytochrome P450 2C9 (Homo sapiens) (UniProt P11712). Description: qHTS Assay for Inhibitors and Substrates of Cytochrome P450 2C9 (AID 883). Note: nearly all actives have a fitted effect of over 60% in size. Note: potency is the fitted concentration of half-maximal effect. To be noted: recombinant CYP2C9, luciferin-H luminescence, 60 min; series mostly up to 57.1 µM. The method, boiled down: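 A luminogenic readout tracked human CYP2C9 (10nM) converting deoxyluciferin (100uM, at KM) in 25mM KPO4 during 60 min at 37C with regenerated NADPH. Values normalized to 57uM sulphaphenazole as complete inhibition.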
Chain of Cytochrome P450 2C9 (Homo sapiens) (P11712 whole entry, looked up): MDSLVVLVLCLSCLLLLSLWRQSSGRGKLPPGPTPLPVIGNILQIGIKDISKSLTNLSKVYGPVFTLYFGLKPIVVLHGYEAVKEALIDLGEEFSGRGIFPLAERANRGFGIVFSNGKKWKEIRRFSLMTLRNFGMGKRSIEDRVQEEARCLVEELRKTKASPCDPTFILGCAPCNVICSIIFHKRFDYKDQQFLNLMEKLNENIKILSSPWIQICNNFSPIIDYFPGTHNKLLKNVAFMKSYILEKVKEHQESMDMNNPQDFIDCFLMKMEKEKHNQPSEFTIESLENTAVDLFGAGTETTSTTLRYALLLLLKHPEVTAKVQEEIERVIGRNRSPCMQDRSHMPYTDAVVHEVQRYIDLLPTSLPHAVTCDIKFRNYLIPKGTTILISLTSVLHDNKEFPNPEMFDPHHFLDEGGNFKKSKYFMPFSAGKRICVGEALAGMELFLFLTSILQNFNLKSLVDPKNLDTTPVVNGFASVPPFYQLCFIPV

Chain of Nuclear receptor subfamily 1 group I member 2 (Homo sapiens) (O75469 whole entry, looked up): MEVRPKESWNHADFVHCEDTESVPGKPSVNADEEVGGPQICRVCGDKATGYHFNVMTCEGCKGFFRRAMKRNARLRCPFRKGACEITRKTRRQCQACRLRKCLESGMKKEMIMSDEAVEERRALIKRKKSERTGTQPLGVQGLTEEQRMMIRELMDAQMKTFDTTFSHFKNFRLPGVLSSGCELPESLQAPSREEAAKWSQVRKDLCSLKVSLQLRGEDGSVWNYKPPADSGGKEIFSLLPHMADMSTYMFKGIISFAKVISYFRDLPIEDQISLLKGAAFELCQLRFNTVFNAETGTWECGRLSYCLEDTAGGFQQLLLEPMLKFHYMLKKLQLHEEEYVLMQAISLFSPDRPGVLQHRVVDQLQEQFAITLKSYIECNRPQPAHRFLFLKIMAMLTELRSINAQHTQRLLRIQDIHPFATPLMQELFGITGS
Chain of Glutathione peroxidase 1 (Homo sapiens) (P07203 whole entry, looked up): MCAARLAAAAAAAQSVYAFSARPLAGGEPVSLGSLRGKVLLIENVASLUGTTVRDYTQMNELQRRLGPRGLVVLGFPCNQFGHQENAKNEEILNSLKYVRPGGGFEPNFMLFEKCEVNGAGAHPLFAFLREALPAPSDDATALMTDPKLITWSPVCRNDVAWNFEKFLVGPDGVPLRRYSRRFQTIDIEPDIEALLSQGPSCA
Chain of Luciferin 4-monooxygenase (Photinus pyralis) (P08659 whole entry, looked up): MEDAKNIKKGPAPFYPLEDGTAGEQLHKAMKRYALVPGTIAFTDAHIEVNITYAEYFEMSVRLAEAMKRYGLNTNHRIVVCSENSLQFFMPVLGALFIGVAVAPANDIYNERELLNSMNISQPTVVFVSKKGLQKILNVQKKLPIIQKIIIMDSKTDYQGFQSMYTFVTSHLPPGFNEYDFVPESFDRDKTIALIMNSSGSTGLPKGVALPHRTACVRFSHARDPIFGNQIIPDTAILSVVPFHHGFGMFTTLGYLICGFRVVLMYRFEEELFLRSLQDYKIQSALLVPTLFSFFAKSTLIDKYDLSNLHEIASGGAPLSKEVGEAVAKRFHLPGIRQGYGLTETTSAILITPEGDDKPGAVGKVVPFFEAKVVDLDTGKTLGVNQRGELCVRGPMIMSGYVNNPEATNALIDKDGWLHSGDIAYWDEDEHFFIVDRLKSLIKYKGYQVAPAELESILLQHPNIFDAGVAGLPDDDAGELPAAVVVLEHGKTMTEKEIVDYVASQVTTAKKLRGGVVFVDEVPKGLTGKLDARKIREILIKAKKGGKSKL
Chain of Cytochrome P450 1A2 (Homo sapiens) (P05177 whole entry, looked up): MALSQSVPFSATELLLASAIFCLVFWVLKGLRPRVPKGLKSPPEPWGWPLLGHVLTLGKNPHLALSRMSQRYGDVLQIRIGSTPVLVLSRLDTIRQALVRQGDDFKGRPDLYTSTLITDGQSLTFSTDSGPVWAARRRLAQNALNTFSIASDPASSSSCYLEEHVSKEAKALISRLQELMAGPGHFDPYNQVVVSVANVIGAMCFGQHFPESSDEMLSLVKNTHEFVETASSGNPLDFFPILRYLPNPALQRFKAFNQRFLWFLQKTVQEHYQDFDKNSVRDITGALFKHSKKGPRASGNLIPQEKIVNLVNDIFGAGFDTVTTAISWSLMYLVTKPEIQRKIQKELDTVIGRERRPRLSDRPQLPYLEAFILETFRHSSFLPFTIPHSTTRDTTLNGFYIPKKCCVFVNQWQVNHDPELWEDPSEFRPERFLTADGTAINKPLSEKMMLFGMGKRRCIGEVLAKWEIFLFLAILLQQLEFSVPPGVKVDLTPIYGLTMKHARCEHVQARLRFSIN
Chain of Cytochrome P450 2C19 (Homo sapiens) (P33261 whole entry, looked up): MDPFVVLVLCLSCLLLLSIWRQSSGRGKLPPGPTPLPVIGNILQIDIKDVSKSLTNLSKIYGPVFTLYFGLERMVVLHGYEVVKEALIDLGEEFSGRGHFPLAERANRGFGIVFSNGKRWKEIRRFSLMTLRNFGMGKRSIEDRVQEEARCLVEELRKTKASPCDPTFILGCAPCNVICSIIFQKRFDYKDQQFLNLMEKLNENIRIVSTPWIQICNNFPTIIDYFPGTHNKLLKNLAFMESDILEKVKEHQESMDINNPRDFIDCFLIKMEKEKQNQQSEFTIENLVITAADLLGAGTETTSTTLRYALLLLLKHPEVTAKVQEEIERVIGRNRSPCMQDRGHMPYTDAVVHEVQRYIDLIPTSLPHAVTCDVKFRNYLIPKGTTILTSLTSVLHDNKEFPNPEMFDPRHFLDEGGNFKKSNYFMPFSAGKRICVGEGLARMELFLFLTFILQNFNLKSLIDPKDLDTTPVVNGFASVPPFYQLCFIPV

As to `C[C@@H]1CCC[C@H](C)N1NC(=O)c1ccc(Cl)c(S(N)(=O)=O)c1`, the compound was called inactive in experiment [1] and in [2]. For the same compound, the activity, negative = inhibition in experiment [3] (parasite line A) is 12.8%; in experiment [3] (parasite line B), 12%.

Take `O=c1cc(-c2ccc(O)cc2)oc2cc(O[C@H]3OC(CO)C(O)C(O)C3O)cc(O)c12` (stereo not given in full): the compound was classed as inactive in experiment [4], in experiment [5], in [6], in experiment [7], in experiment [10] and in experiment [13]. Besides, the call in experiment [14], in [15] and in experiment [16] was inactive. Besides, the Potency result in [8], in experiment [9] and in [11] was “inactive” in each case. Moreover, in experiment [12], the max response is -0.179%.

In the case of `CC(C)N1CCN(c2ccc(OC[C@@H]3CO[C@@](Cn4cncn4)(c4ccc(Cl)cc4Cl)O3)cc2)CC1`, the result in experiment [1] and in experiment [2] was inactive. Further, the activity, negative = inhibition in [3] (parasite line A) was 5.81%.

For the compound `C=C(NC(=O)C(=C)NC(=O)c1csc(C2=NC3c4csc(n4)C4NC(=O)c5csc(n5)C(C(C)(O)C(C)O)NC(=O)C5CSC(=N5)C(=CC)NC(=O)C(C(C)O)NC(=O)c5csc(n5)C3(CC2)NC(=O)C(C)NC(=O)C(=C)NC(=O)C(C)NC(=O)C(C(C)CC)NC2C=Cc3c(C(C)O)cc(nc3C2O)C(=O)OC4C)n1)C(N)=O` (stereo not given), the result in experiment [2] was inactive.

On to `O=c1ccc2ccc(O)cc2o1`, for which the outcome in experiment [4], in [6], in experiment [7], in [10], in experiment [13] and in experiment [14] was inactive. In addition, the call in [15] and in experiment [16] was inactive. Further, the Potency result in [8] and in experiment [11] was “inactive” each time. Also, the max response in experiment [12] is 2.6%.

Consider `CN(C)CC/C=C1\c2ccccc2CSc2ccccc21`, for which the outcome in [1] and in experiment [2] was inactive. Further, the results for the activity, negative = inhibition in experiment [3] (parasite line A) and in experiment [3] (parasite line B) were 4.44% and 2.26%, respectively.

For the compound `C=C(C)[C@H]1CC=C(C)C(=O)C1`, in [17], the Potency was over 92 µM. Besides, the result in experiment [18], in experiment [4], in [5], in experiment [6], in [7] and in [10] was inactive. Further, the result in experiment [13], in experiment [14], in [15] and in experiment [16] was inactive. Moreover, the Potency result in experiment [8], in experiment [9] and in experiment [11] was “inactive” each time. In addition, in experiment [12], the max response was 1.32%.

As for `C#C[C@]1(O)CCC2C3CCC4=C(CCC(=O)C4)C3CC[C@@]21C` (stereo not given in full), the outcome in experiment [2] was inactive.

For `COC(=O)C1=CO[C@@H](C)[C@H]2CN3CCc4c([nH]c5ccccc45)[C@@H]3C[C@H]12`, the Potency in [19] was 2 nM (active) and 7.9 nM (active); in experiment [8] it was 0.0398 µM (active); in experiment [11], 3.55 µM (active). In addition, the outcome in experiment [4], in [5], in [6], in experiment [7], in [10] and in [13] was inactive. In addition, the call in experiment [15] and in experiment [16] was inactive. The max response in experiment [12] was -2.56%.

Turning to `CN1C(CC(=O)c2ccccc2)CCCC1CC(O)c1ccccc1` (stereo not given), the result in [2] was inactive.

In the case of `C=CC(C)(O)CCC=C(C)C` (stereo not given), the Potency in experiment [17] was over 92 µM. Also, the result in [18] was inactive.

Consider `CC12CC[C@@H]3c4ccc(OS(=O)(=O)O)cc4CC[C@H]3C1CCC2=O` (stereo not given in full), for which the result in experiment [1] and in experiment [2] was inactive.

`COS(C)(=O)=O`: the Potency in experiment [17] was over 92 µM. The result in experiment [18] was inactive.

Regarding `Oc1ccc2c(c1)OCC1(O)Cc3cc(O)c(O)cc3C21` (stereo not given), the result in experiment [2] was inactive.

In the case of `COCC(=O)N1CCC2(CCN(Cc3ccncc3)CC2)CC1`, the Potency was 0.398 µM (active) in experiment [20] and 6.31 µM (active) in [19].

As to `N#CCCn1c(=O)cnc2cnc(N3CCNCC3)nc21`, the Potency entry in experiment [20] was “inactive”.

These data come from PubChem BioAssay (NCATS).
